Screen size: about 1,200 compounds; about 85 (7%) were called active. A call without a number means that no potency is given here. Calls come from the whole dose curve. The full list was thinned out, with actives kept by preference.
What follows are molecules tested against Beta-2 adrenergic receptor (Homo sapiens) (UniProt P07550) (assay: qHTS assay of beta-arrestin-biased ligands of beta2-adrenergic receptor: Hit Validation with GloSensor). Conditions: W9-Glo22F cells, GloSensor cAMP luminescence, beta2AR agonism; activation: at 46.1 µM (top of the series).
Chain of Beta-2 adrenergic receptor (Homo sapiens) (P07550 whole entry, looked up): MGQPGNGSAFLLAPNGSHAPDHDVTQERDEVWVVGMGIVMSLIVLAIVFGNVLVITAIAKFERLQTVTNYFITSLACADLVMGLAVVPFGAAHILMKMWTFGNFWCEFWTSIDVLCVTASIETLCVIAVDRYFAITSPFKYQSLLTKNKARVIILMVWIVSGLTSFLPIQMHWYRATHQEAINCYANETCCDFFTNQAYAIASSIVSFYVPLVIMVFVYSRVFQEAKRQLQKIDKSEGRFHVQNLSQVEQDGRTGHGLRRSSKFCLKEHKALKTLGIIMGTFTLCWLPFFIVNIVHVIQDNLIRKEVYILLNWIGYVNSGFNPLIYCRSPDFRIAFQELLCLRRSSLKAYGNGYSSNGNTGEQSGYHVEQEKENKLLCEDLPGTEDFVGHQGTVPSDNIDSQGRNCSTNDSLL
How it was run: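 W9-Glo22F cells plated and incubated overnight at 37 deg C, 5% CO2, then compounds pinned in. GloSensor reagent added, 10 min at room temperature, luminescence read.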
`C[C@@H](NC(=O)c1coc(=O)c(Br)c1)c1ccccc1` was tested, and the Potency was “inactive”. In the case of `Cc1nc2ccc(NC(=O)CS(=O)(=O)c3ccc(F)cc3)cc2s1`, the Potency is reported as “inactive”. In the case of `COc1ccc(C(=O)N/N=C/C(Br)=C/c2ccccc2)cc1`, the Potency is reported as “inactive”. In the case of `Fc1ccccc1/C=N/Nc1ncnc2ccccc12`, the Potency is reported as “inactive”. For `Cc1[nH]c2ccccc2c1C(=O)C(C)OC(=O)c1ccc(NC(=O)CC#N)cc1` (stereo unspecified), the Potency was “inactive”. For `CNC(=S)N/N=C/C1=CCC2CC1C2(C)C` (stereo unspecified), the Potency was “inactive”. For `Cc1cc(N)n(Cc2cccs2)n1`, the Potency was “inactive”. With `NC(=S)NN=C(Cc1ccccc1)Cc1ccccc1` the Potency was 32.6 µM (active). In the case of `COc1ccc(NS(=O)(=O)c2ccc3oc(SC4CCOC4=O)nc3c2)cc1` (stereo unspecified), the Potency is reported as “inactive”. For `CNC(=S)N/N=C1\CC(c2ccccc2)Oc2ccccc21` (stereo unspecified), the Potency was “inactive”. `CC(C)OC(=O)c1cn(-c2ccccc2)nc1-c1ccco1` was tested, and the Potency was 23.1 µM (active). `CCCc1cc(SCC(=O)Nc2c(C)n(C)n(-c3ccccc3)c2=O)n2c(nc3ccccc32)c1C#N` was tested, and the Potency was “inactive”. In the case of `COCCCNC(=S)N/N=C/c1cccc(OC)c1O`, the Potency is reported as “inactive”. In the case of `O=C(O)/C=C/c1nc(-c2ccccc2)n2ccccc12`, the Potency is reported as 25.9 µM (active). `CCCCC(=O)N1CCCC(c2nc(-c3cccc(OC)c3)no2)C1` (stereo unspecified) was tested, and the Potency was “inactive”. `CC1(C)C/C(=N\NC(=S)Nc2ccccc2F)c2cc(O)ccc2O1` was tested, and the Potency was “inactive”. In the case of `C=CCOc1ccc2ccccc2c1CNn1c(C)n[nH]c1=S`, the Potency is reported as 8.2 µM (active). For `COc1cc(/C=C2\CC/C(=C\c3ccc(OCCO)c(OC)c3)C2=O)ccc1OCCO`, the Potency was 18.4 µM (active). `Cc1nn2c(nc1=O)NNC2(C)C(C)(C)C` (stereo unspecified) was tested, and the Potency was “inactive”. For `O=C(CNC(=O)c1ccccc1F)Nc1ccc2c(c1)OCO2`, the Potency was “inactive”. In the case of `CCOC(=O)c1cnc(-n2nc(C)cc2C)nc1N(C)C`, the Potency is reported as “inactive”. With `COc1cc(CN(C2CCCCC2)S(=O)(=O)c2ccc(S(=O)(=O)N(C)C3CCCCC3)cc2)cc(OC)c1OC` the Potency was “inactive”. `O=c1[nH]c(CSc2ccccn2)nc2c1cnn2-c1ccccc1` was tested, and the Potency was 11.6 µM (active). With `O=C(Oc1c(-c2ccco2)oc2ccccc2c1=O)c1cccnc1` the Potency was 32.6 µM (active). In the case of `C=CCNC(=S)N/N=C(\C)c1cccnc1`, the Potency is reported as “inactive”. In the case of `NC(=S)n1[nH]c(-c2ccc([N+](=O)[O-])cc2)c(N=Nc2ccc(Cl)cc2)c1=O`, the Potency is reported as “inactive”. In the case of `COCCNC(=S)N/N=C(\C)c1ccc(Cl)c(Cl)c1Cl`, the Potency is reported as “inactive”. In the case of `C/C(=N\NC(=S)NC1CCCCC1)c1ccc(C)o1`, the Potency is reported as “inactive”. In the case of `COc1ccc(/C=N/Nc2nncc3ccccc23)c(OC)c1`, the Potency is reported as “inactive”. For `COc1cc(/C=N/Nc2ccc(F)cc2F)cc(OC)c1O`, the Potency was “inactive”. With `Cc1cccnc1NCc1ccc(O)c2ncccc12` the Potency was “inactive”. For `CCCOCc1ccc(O)c2ncccc12`, the Potency was “inactive”. In the case of `O=C(Nc1ccccc1)N1CCCC(c2nc(-c3cccs3)no2)C1` (stereo unspecified), the Potency is reported as “inactive”. `O=C(COc1ccc2ccccc2c1)Nc1ccc(Br)cc1C(=O)O` was tested, and the Potency was “inactive”. With `O=C(Nc1ccc(Cl)cc1)/C(=C/c1cccc(O)c1)c1nc2ccccc2s1` the Potency was “inactive”. `COc1ccc(C(CNC(=O)c2ccc(C)c(S(=O)(=O)Nc3ccccc3OC)c2)N2CCCC2)cc1` (stereo unspecified) was tested, and the Potency was “inactive”. With `CCCC(=O)N(c1ccc(F)cc1)C1C=CS(=O)(=O)C1` (stereo unspecified) the Potency was “inactive”. In the case of `C=CCn1c(-c2ccccc2)c[nH]c1=S`, the Potency is reported as “inactive”. With `COc1ccc(-c2c(-c3ccccc3)c(C(=O)C(=O)NCCCN(C)C)n3ccc4cc(OC)c(OC)cc4c23)cc1OC` the Potency was “inactive”. For `O=C1c2ccccc2[C@@H]2C[C@@H](O)[C@H](Nc3cccc4ccccc34)CCN12`, the Potency was “inactive”. In the case of `O=[N+]([O-])c1cc([N+](=O)[O-])c2cc3ccccc3nc2c1`, the Potency is reported as “inactive”.

Reference: PubChem BioAssay AID588790 (National Center for Advancing Translational Sciences (NCATS), 2011)
Potency is the fitted concentration of half-maximal effect.
